From the supplement of paper PMC6555819

Tests used:
Experiment in all cases: PBM binding z-score (relative to random genomic background probes); higher = stronger binding; sequences stand for … in GC…GCGATTGACAGCGTAGAATGAAGG
[1] = test system: FXR:RXRa (NR concentration 270 nM, RXRa partner concentration 90 nM)
Procedure, shortened: (§1)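 For binding z-scores, the reference was random background probes on custom Agilent 4×180K protein-binding microarrays. These arrays were incubated 1 h with ligand-free nuclear receptor dimers in PBS pH 7.4, 2% milk, 0.02% Triton X-100, 1 mM DTT, 0.2 mg/mL BSA and 0.4 mg/ml salmon testes DNA. Fluorescence was scanned after antibody detection of each partner (one per run) and regression-normalized.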

[2] = test system: LXRa:RXRa (NR concentration 270 nM, RXRa partner concentration 90 nM)
Procedure, shortened: as §1

[3] = test system: LXRa homodimer (NR concentration 270 nM)
Procedure, shortened: as §1

[4] = test system: LXRb:RXRa (NR concentration 270 nM, RXRa partner concentration 90 nM)
Procedure, shortened: as §1

[5] = test system: LXRb homodimer (NR concentration 270 nM)
Procedure, shortened: as §1

[6] = test system: PPARa:RXRa (NR concentration 270 nM, RXRa partner concentration 90 nM)
Procedure, shortened: as §1

[7] = test system: PPARg:RXRa (NR concentration 180 nM, RXRa partner concentration 90 nM)
Procedure, shortened: as §1

[8] = test system: PPARg:RXRa 270nM:90nM, anti-RXR (NR concentration 270 nM, RXRa partner concentration 90 nM)
Procedure, shortened: as §1

[9] = test system: PPARg:RXRa 30nM:10nM, anti-RXR (NR concentration 30 nM, RXRa partner concentration 10 nM)
Procedure, shortened: as §1

[10] = test system: PPARg:RXRa 90nM:30nM, anti-RXR (NR concentration 90 nM, RXRa partner concentration 30 nM)
Procedure, shortened: as §1

[11] = test system: PPARg:RXRa DBDmut IVT, anti-RXR (DBD mutation: RXRa K156A/R161A, NR concentration 270 nM, RXRa partner concentration 90 nM)
Procedure, shortened: as §1

[12] = test system: PPARg:RXRa IVT, anti-PPARg (NR concentration 270 nM, RXRa partner concentration 90 nM)
Procedure, shortened: as §1

[13] = test system: PPARg DBDmut:RXRa IVT, anti-PPARg (DBD mutation: PPARg1 K132A/R137A, NR concentration 270 nM, RXRa partner concentration 90 nM)
Procedure, shortened: as §1

[14] = test system: PPARg DBDmut IVT, anti-PPARg (DBD mutation: PPARg1 K132A/R137A, NR concentration 270 nM)
Procedure, shortened: as §1

[15] = test system: PPARg homodimer (NR concentration 180 nM)
Procedure, shortened: as §1

[16] = test system: PXR:RXRa (NR concentration 270 nM, RXRa partner concentration 90 nM)
Procedure, shortened: as §1

[17] = test system: PXR homodimer (NR concentration 270 nM)
Procedure, shortened: as §1

[18] = test system: RARa:RXR (NR concentration 270 nM, RXRa partner concentration 90 nM)
Procedure, shortened: as §1

[19] = test system: RARa homodimer (NR concentration 270 nM)
Procedure, shortened: as §1

[20] = test system: RARb:RXRa (NR concentration 270 nM, RXRa partner concentration 90 nM)
Procedure, shortened: as §1

Sequence | PBM binding z-score [1] | PBM binding z-score [2] | PBM binding z-score [3] | PBM binding z-score [4] | PBM binding z-score [5] | PBM binding z-score [6] | PBM binding z-score [7] | PBM binding z-score [8] | PBM binding z-score [9] | PBM binding z-score [10] | PBM binding z-score [11] | PBM binding z-score [12] | PBM binding z-score [13] | PBM binding z-score [14] | PBM binding z-score [15] | PBM binding z-score [16] | PBM binding z-score [17] | PBM binding z-score [18] | PBM binding z-score [19] | PBM binding z-score [20]
AGTCAATGTTCACTAGGTAACGTAAGATTCAGCT | -0.318 | -0.205 | -0.143 | -0.121 | -0.147 | 0.363 | 0.656 | 0.368 | 0.15 | 0.302 | 1.92 | 2.92 | 1.08 | 0.776 | 0.288 | -0.0899 | -0.202 | -0.181 | -0.0197 | 0.143
TCTATTAGTTGAAGGGAAACCGACGAGTCCGTTT | 0.681 | 0.912 | 0.189 | 0.65 | 0.644 | 0.587 | -0.183 | 2.13 | 4.34 | 3.16 | 2.49 | -0.0119 | 0.417 | 1.24 | 1.32 | 0.508 | 0.678 | 0.362 | 1.42 | 0.377
TTAGCAAGGTGAAAGGTCGTTGATGCACGCCTTG | 3.42 | 2.78 | -0.037 | 2.47 | -0.713 | 5.24 | 8.3 | 7.95 | 8.33 | 9.55 | 2.15 | 4.63 | 0.373 | -0.113 | 1.42 | 3.85 | 0.158 | 5.72 | -0.524 | 2.98
CGTCCAAGGTCAGAGAGGTCAGTCAATGCCGAGT | 6.08 | 5.49 | 3.45 | 4.65 | 0.441 | 4.81 | 3.37 | 4.63 | 1.03 | 2.63 | 2.82 | 3.35 | -0.282 | -0.369 | 4.06 | 6.13 | 12.6 | 5.82 | 1.78 | 5.12
CGAACTAGGTCATTCAGGACAGTGAATACATTGA | 4.37 | 2.73 | 0.67 | 2.11 | 0.253 | 4.49 | 7.24 | 6 | 3.42 | 5.66 | 8.1 | 7.91 | 2.05 | 1.68 | 1.19 | 2.04 | 1.68 | 2.17 | 0.688 | 3.61
ACTATTAGTTGACTTAGTGCAACCGATACGACGC | -0.217 | -0.0103 | -0.0872 | -0.107 | 0.478 | -0.0535 | 0.743 | 0.105 | 0.433 | 0.153 | 0.167 | 0.382 | 0.85 | 0.707 | 0.732 | 0.283 | 0.128 | 0.123 | 0.689 | 0.309
ACAGACAGGTGAATGAAGGTAACTCAGCTGGACG | 0.255 | -0.0154 | -0.43 | -0.273 | -0.569 | 0.447 | 0.97 | 0.258 | 0.0803 | 0.0876 | 0.834 | 1.06 | 0.562 | -0.518 | -0.217 | -0.156 | -0.221 | 0.42 | -0.316 | 0.743
AGAAAGAGGTTATTAAGATCAGGGAATTGCGGTC | 2.15 | 2.15 | 0.442 | 1.75 | 0.379 | 2.71 | 1.18 | 1.43 | 0.665 | 1.29 | 1.7 | 1.4 | 0.63 | 0.0238 | 1.2 | 1.38 | 0.96 | 1.93 | 1.28 | 1.97
TCGAATAGGTTAGTCGGGGCATTCAGCCAACATA | 0.693 | 0.608 | -0.0621 | 1.02 | -0.284 | 1.29 | 0.133 | 1.54 | 2.74 | 1.94 | 2.05 | 0.81 | -0.355 | -0.412 | 0.278 | 0.59 | 0.0716 | 0.628 | -0.516 | 1.06
ATCCAAAGGTCGAAGGTGAGTATACCCACCCGAA | 5.05 | 4.12 | 0.34 | 3.2 | 0.577 | 4.95 | 5.19 | 5.37 | 2.53 | 4.33 | 0.6 | 2.51 | 0.413 | 0.999 | 2.58 | 3.26 | 0.0246 | 4.54 | 0.353 | 3.97
ATCTCTAGGTCACAAGTTCAGTGAAAGAGAGGAC | 3.91 | 4.68 | 3.14 | 3.08 | 2.24 | 4.35 | 6.67 | 5.95 | 3.16 | 5.39 | 6.82 | 6.99 | 2.94 | 2.5 | 2.82 | 3.7 | 2.65 | 3.86 | 1.69 | 4.5
TCAATTAGTTGATTAGGGCAACCGAAACAGCGGA | 0.579 | 0.188 | -0.056 | 0.445 | -0.277 | 0.882 | 0.217 | 1.6 | 3.41 | 2.45 | 2.01 | 1.32 | 0.608 | 0.646 | -0.173 | 0.326 | 0.219 | 0.567 | 0.493 | 0.665
CCTTAAGGGTCACTCCAGGTTATAGCATCGGAGT | 6.75 | 7.97 | 3.36 | 5.9 | 0.565 | 5.33 | 4.86 | 5.1 | 2.01 | 4.34 | 3.17 | 4.07 | 0.0681 | 0.102 | 2.47 | 5.59 | 0.47 | 4.49 | 0.956 | 4.97
